HepG2 tox: kills HepG2 cells in TGF-b inhibitor counter-screen | HepG2 CAGA-GFP viability, ATP luminescence, 18 h | hit rate 0.76% among 410,000 | AID 588856 | Potency, µM (series often up to 46.1 µM), usual class: cytotoxic
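HepG2 CAGA-GFP cells (1000/well, DMEM with 1% FBS) received compound, then TGF-beta at 500 pg/mL final, and were incubated 18 hours at 37 degrees C. Viability was read by CellTiter-Glo luminescence. Media-only wells were set as complete cell-killing and DMSO as no toxicity.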
RORgamma inh: ROR gamma (mouse) transcription inhibition; P51450; Drosophila S2 Gal4-RORgamma UAS-luciferase reporter, 20 h; Potency, µM (titrated, usually from 53.6 µM), most hits filed as inhibitors; hit rate 5.4% among 310,000; AID 2551; further: nearly all actives have a fitted effect of over 60% in size
Target sequence (P51450 whole entry, looked up, the tested form may be a part): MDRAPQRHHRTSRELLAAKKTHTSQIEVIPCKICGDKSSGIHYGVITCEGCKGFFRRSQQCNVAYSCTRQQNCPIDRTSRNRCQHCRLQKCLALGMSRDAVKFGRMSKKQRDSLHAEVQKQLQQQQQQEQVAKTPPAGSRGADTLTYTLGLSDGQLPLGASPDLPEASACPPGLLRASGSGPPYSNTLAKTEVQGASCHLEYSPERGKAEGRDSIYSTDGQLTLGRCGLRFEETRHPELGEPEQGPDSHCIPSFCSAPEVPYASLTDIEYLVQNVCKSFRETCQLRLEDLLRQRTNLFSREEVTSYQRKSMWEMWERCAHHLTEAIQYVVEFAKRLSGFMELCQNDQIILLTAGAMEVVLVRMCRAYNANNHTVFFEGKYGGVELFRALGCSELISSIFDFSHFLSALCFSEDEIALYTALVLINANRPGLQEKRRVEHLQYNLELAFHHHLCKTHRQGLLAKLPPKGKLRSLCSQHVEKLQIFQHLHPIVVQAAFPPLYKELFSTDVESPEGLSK
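Stably transfected Drosophila Schneider cells are the test system, with ROR gamma fused to Gal4 and luciferase under UAS control; luminescence is read after 20 hr of 700 uM copper sulfate induction at ambient temperature.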
ATXN viability: viability counter-screen for ATXN expression inhibitors. S2 cells (HEK-293 line with an ATXN2-luciferase reporter) viability, CellTiter-Fluor protease fluorescence, 24 h. Potency, µM (highest dose often 56.7 µM), actives largely listed as cytotoxic. hit rate 0.49% among 400,000. AID 651635; further: nearly all actives have a fitted effect of over 40% in size
ATXN2 expr inh: reduces ATXN2 reporter expression in HEK-293 cells | HEK-293 ATXN2-luciferase reporter, luminescence, 24 h | Potency, µM (doses to about 57 µM), most hits filed as inhibitors | hit rate 0.72% among 360,000 | AID 1745845; further: nearly all actives have a fitted effect of over 55% in size
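qHTS (up to 57 uM final) was run with 24 h compound exposure of reporter cells at 37 °C. Each well was multiplexed: SteadyGlo luminescence measured ATXN2-luciferase expression after a fluorogenic Gly-Phe-AFC viability readout (25 uM final).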
TGFb inhibitor: inhibitors of TGF-b signaling; HepG2 CAGA-GFP TGF-b/SMAD3 reporter, GFP fluorescence, 18 h; TGF-beta stimulated, 500 pg/mL final; Potency, µM (highest dose often 46.1 µM), usual class: inhibitors; hit rate 1.2% among 410,000; further: nearly all actives have a fitted effect of over 65% in size
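Using HEPG2 CAGA-GFP reporter cells at 1000 cells/well, we pinned test compounds, stimulated with recombinant TGF-beta (500 pg/mL final) and measured total well GFP after 18 h.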
Gal4-VP16 FLuc: counter-screen for ROR gamma inhibitors: Gal4-VP16 reporter; Drosophila S2 Gal4-VP16 UAS-luciferase, luminescence, 20 h; Potency, µM (highest dose often 53.6 µM), hits mostly inhibitors; hit rate 3.5% among 310,000; AID 2546;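 further: Gal4-VP16 expression switched on by copper sulfate through the metallothionein promoter; nearly all actives have a fitted effect of over 50% in size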
Numbers stand for hits; . = inactive; ? = inconclusive; / = no result shown; ! = a repeat was not active; [ ] = another dose, or the depositor's remark. Shown are actives, neighbours in structure and some others; about 6.3% of the full set was active somewhere. The call rests on the fitted dose curve; in most records, active means well fitted curve in the direction sought with a large enough effect; inconclusive means small, poorly fitted or top-dose-only effect, or another doubt; inactive means no such curve, though single readings can be large; an effect the other way counts as inactive or inconclusive.

SMILES | HepG2 tox | RORgamma inh | ATXN viability | ATXN2 expr inh | TGFb inhibitor | Gal4-VP16 FLuc
CCOC(=O)N1CCN(c2ncnc3c2cnn3-c2ccc(Cl)cc2)CC1 | / | . | / | / | / | .
CCCCSc1cnn(-c2ccccc2)c(=O)c1SCCCC | . | ? | . | . | . | 14µM
COc1ccc(NC2=NCCCCC2)cc1 | . | . | . | . | . | .
Cc1ccc(-n2nc3c(N4CCCC(C(=O)NCCc5ccccc5)C4)nnc(C)c3c2C)cc1 (configuration not stated) | . | / | / | . | ? | /
CCOc1cc(N2CCOCC2)c(OCC)cc1NC(=O)CN1C(=O)NC(CC)(c2ccc(F)cc2)C1=O (configuration not stated) | . | / | . | . | . | /
CCCCCCCCN=C(N)c1ccc(C(=O)OCC2CCCCC2)cc1 | / | 7.94µM | / | / | / | .
O=C(Cc1nnc(NC(=O)c2cccc([N+](=O)[O-])c2)s1)NCc1ccccc1 | . | . | . | . | ? | .
Cc1cc(/C=C\c2ccccc2)nc2ccccc12 | . | 11µM | . | . | . | .
Cc1ccc(C)c(CN2C[C@H](Sc3ccccn3)C[C@H]2C(=O)Nc2ccc3sc(C)nc3c2)c1 | / | / | . | / | / | /
CC1CCC(N2CC(=O)N(C3CCCC3)C(c3ccc(Cl)cc3)C2=O)CC1 (configuration not stated) | . | / | / | / | . | /
O=C(Nc1ccc(Cl)cc1)C1CCN(S(=O)(=O)c2ccc(Br)s2)CC1 | . | / | ? | . | 13µM | /
Clc1ccc(COn2c(-c3ccc(Cl)cc3)nc3ccccc32)cc1 | . | 11µM | ? | . | . | .
Clc1ccc(-c2nnc(Sc3nc4ccccc4o3)c3ccccc23)cc1 | . | 6.3µM | ? | ? | ? | ?
Fc1ccc(Cn2cnc3ccccc32)cc1 | . | . | . | . | . | .
CC12CCC(C/C1=N/NC(=O)Nc1ccccc1)C2(C)C (configuration not stated) | . | . | . | / | ? | .
COc1cnc(-c2ccccc2)nc1Oc1ccccc1C | . | . | . | . | . | .
CCOC(=O)N1CCC(n2c(=S)[nH]c3cc(OC)c(OC)cc3c2=O)CC1 | . | ? | . | . | . | 11µM
COc1cccc(NC(=S)NC(=O)/C=C/c2ccco2)c1 | . | 11µM | . | . | ? | ?
CCn1c(CN2CCCCC2)nc2cc(NC(=O)COc3ccccc3C(C)(C)C)ccc21 | . | / | . | . | . | /
O=C(O)CSCc1cn2cc(Cl)ccc2n1 | . | . | . | . | . | .
O=C(c1ccc(Cl)cc1)N1CCCCC(Sc2nnc(-c3ccc4c(c3)OCO4)o2)C1=O (configuration not stated) | . | 1.4µM | . | 2.2µM | . | ?
CCOc1ccc(/C=C/C2=CC(C)(C)NC(=S)N2)cc1 | . | 0.71µM | . | ? | ? | 2.2µM
CCOc1ccccc1N(C)C(=O)c1cc2c(=O)n(CC)c3ccccc3c2s1 | 11µM | . | / | / | ? | .
CCc1cc2c(=O)c(-c3nc4ccccc4n3C)c(COCC(=O)O)oc2cc1OC(=O)C(C)(C)C | . | 4.5µM | . | . | . | .
COc1ccc(Cl)cc1N(CC(=O)NCc1ccccn1)S(=O)(=O)c1ccc(C)cc1 | . | / | . | / | . | /
SMILES | HepG2 tox | RORgamma inh | ATXN viability | ATXN2 expr inh | TGFb inhibitor | Gal4-VP16 FLuc
CN(C)CCNC(=O)c1ccccc1 | . | . | . | . | . | .
Cc1cc(=O)n(Cc2ccc(OC(C)C)cc2)c(=S)[nH]1 | . | 7.9µM | . | . | . | ?
CC(C)(C)c1cc(NCc2ccccn2)n2ncc(-c3ccccc3)c2n1 | . | 0.45µM | . | . | 14µM | 1.4µM
CCc1cccc(CC)c1NC(=O)c1c(C)oc2ccc(O)c(CN3CCOCC3)c12 | . | / | . | . | . | /
COc1ccc(-c2cn3c(n2)CCC3)cc1 | . | ? | . | . | . | .
Cc1[nH]c(=O)[nH]c(=O)c1C1N2CC3(C(C)C)CN1CC(C(C)C)(C2)C3=O (configuration not stated) | . | / | . | . | . | /
CCn1c(-c2cc(Br)ccc2O)n[nH]c1=S | . | / | . | . | . | /
CCN1CNC(=S)N(CCc2ccccc2)C1 | . | 8.91µM | . | . | . | 12.6µM
O=C(CCCn1c2ccccc2c(=O)c2ccccc21)Nc1cccc(Cl)c1 | . | / | / | ? | 12.6µM | /
Cc1c(C(=O)N2CCCC(c3ccccc3)C2)sc2ncnc(NCCc3ccccn3)c12 (configuration not stated) | / | / | . | / | / | /
CC(=O)Nc1ccc2nc(-c3ccccn3)[nH]c2c1 | . | 10µM | . | . | . | .
CC(=O)NC(NC(=S)Nc1ccc(C)cc1C)C(Cl)(Cl)Cl (configuration not stated) | . | . | . | / | . | .
C=CCn1c(CCSCc2ccc(OC)c(C)c2)n[nH]c1=S | . | 2.5µM | . | . | . | .
Cc1ccc(S[C@@H](CCN2CC[C@H](C(C)(C)C)CCC2=O)c2ccccc2)cc1 | 12.6µM | . | ? | . | ? | 10µM
O=C(O)c1cccc(COc2ccccc2Cl)c1 | . | . | . | 0.71µM | . | 1.1µM
COc1ccc(CN([C@H](CO)CC(C)C)S(=O)(=O)N(Cc2ccccc2)[C@H](CO)CC(C)C)cc1 | 11µM! | / | / | ? | ? | /
CCCCn1cc(S(=O)(=O)c2cccc(C)c2)c(=O)c2cc(F)c(N3CCOCC3)cc21 | . | / | / | / | . | /
CC(NCc1ccc(-c2ccccc2)cc1)C(O)c1ccccc1 (configuration not stated) | . | ? | ? | ? | ? | 2.8µM
C/C(=N\NC(=S)NCCc1ccccc1)c1ccc(O)cc1O | . | ? | . | . | . | ?
N=C1SCC(=O)N1/N=C/c1ccccc1 | . | 11.2µM | . | . | . | ?
COc1ccc(-c2ccc3c(c2)[C@@H]2C[C@H](N(C)C(=O)Nc4ccccc4)[C@H]([C@H](C)O)C(=O)N2CC3)cc1 | . | / | . | . | ? | /
Nc1cccc2c1C(=O)N(C(=O)/C=C/c1cccc(F)c1)C2=O | . | ? | . | ? | 14.1µM | 22.4µM
COc1cc(C(=O)Nc2ccc(-c3nc4cc(C)ccc4o3)c(O)c2)cc(OC)c1OC | . | 3.5µM | . | ? | . | .
Fc1ccccc1NC(=S)N(CCN1CCCCCC1)Cc1cccs1 | . | . | . | . | . | .[10 µM]
C/C(=N\NC(=O)c1cccnc1)c1c(O)cc(C)oc1=O | . | . | . | . | . | .
SMILES | HepG2 tox | RORgamma inh | ATXN viability | ATXN2 expr inh | TGFb inhibitor | Gal4-VP16 FLuc
CCCCc1nc2cc(C(=O)NCc3cn(C)nc3C)ccc2o1 | . | 1µM | . | . | ? | 0.0631µM
COC(=O)c1ccc(NC(=S)NCCc2ccc(OC)cc2)cc1 | . | 7.9µM | . | . | . | ?
CC1(C)CC(n2c(=S)[nH]c3ccccc3c2=O)CCO1 (configuration not stated) | . | 8.91µM | . | . | . | 8.91µM
Cc1ccc(C2=Nc3ccc(Cl)cc3OC2)cc1 | / | / | / | . | / | /
CCOC1=C2CN(S(=O)(=O)c3ccc(C)cc3)[C@H](c3ccccc3)C[C@@H]2N(S(=O)(=O)c2ccc(C)cc2)[C@H](c2ccccc2)C1 | . | / | . | . | ? | /
C=C(C(=O)c1ccccc1)C(C)C(=C)C(=O)c1ccccc1 | 7.94µM | 12.6µM | 25.1µM | 28.2µM | ? | 11.2µM
Oc1c(Cl)cc(Cl)cc1/C=N/NC(=S)NC1CC2C=CC1C2 (configuration not stated) | . | 4.47µM | / | ? | ? | 20µM
